# Screening data from PubChem BioAssay.
# TDP1 cell CPT: qHTS for Inhibitors of human tyrosyl-DNA phosphodiesterase 1 (TDP1): qHTS in cells in presence of CPT | chicken DT40 Tdp1-/-;hTDP1 cells + 20 nM CPT, ATP luminescence, 48 h | Potency, µM (doses to about 46.2 µM), for inactives: top-dose activity change, negative = growth inhibition, most hits filed as inhibitors | 12% of 420,000 active; also: potency is read from the fitted curve at half-maximal effect; nearly all actives have a fitted effect of over 55% in size
#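 Chicken DT40 Tdp1-/- cells complemented with human TDP1, 400 cells/well, exposed to compounds plus 20 nM camptothecin for at least 48 h at 37 C; viability read as ATP content by CellTiter-Glo luminescence.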
# VP16 counter: VP16 counterscreen qHTS for inhibitors of ROR gamma transcriptional activity; Drosophila S2 Gal4-VP16 UAS-luciferase, luminescence, 20 h; Potency, µM (top dose mostly 53.6 µM), for inactives: top-dose activity, negative = inhibition, usual class: inhibitors; 3.5% of 310,000 active; AID 2546, 2010;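 also: Gal4-VP16 expression switched on by copper sulfate through the metallothionein promoter; potency is read from the fitted curve at half-maximal effect; nearly all actives have a fitted effect of over 50% in size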
# ELG1 repair inh: qHTS screen for small molecules that inhibit ELG1-dependent DNA repair in human embryonic kidney (HEK293T) cells expressing luciferase-tagged ELG1; HEK293T ELG1-luciferase reporter, luminescence, 16 h; DNA damage induced by 5-fluorouridine; Potency, µM (doses to about 46.1 µM), for inactives: top-dose activity change, negative = inhibition, most hits filed as inhibitors; 2.3% of 330,000 active; also: potency is read from the fitted curve at half-maximal effect; nearly all actives have a fitted effect of over 55% in size
#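 Step one: seed 2,000 cells per well. Step two: pin-transfer compound or DMSO alongside 5-fluorouridine. Step three: incubate 16 hr, 37 °C, 5% CO2. Step four: add ONE-Glo, wait 30 min, read luminescence.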
# IL-1B inflam inh: qHTS for Inhibitors of Inflammasome Signaling: IL-1-beta AlphaLISA Primary Screen. activity change, % at 57.5 µM. THP-1 LPS/ATP IL-1B secretion, AlphaLISA, 16 h; hits give low values. 4.7% of 360,000 active; in the data active = activity change below about -50%; inconclusive = mostly about -30% to -49%
#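 THP-1 cells pretreated 1 hr with compounds (up to 57.5 uM final), then stimulated with LPS (250 ng/mL final) plus ATP (1.25 mM final); secreted IL-1B measured by AlphaLISA after 16 hr, decreased signal indicating inhibition.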
# RORg inh: qHTS for inhibitors of ROR gamma transcriptional activity; Potency, µM (doses to about 53.6 µM), without a hit: at the top dose activity change, negative = inhibition, usual class: inhibitors; 5.4% of 310,000 active; Drosophila S2 Gal4-RORgamma UAS-luciferase reporter, 20 h; AID 2551, 2010; also: potency is read from the fitted curve at half-maximal effect; nearly all actives have a fitted effect of over 60% in size
# Target sequence (P51450 whole entry, looked up, the tested form may be a part): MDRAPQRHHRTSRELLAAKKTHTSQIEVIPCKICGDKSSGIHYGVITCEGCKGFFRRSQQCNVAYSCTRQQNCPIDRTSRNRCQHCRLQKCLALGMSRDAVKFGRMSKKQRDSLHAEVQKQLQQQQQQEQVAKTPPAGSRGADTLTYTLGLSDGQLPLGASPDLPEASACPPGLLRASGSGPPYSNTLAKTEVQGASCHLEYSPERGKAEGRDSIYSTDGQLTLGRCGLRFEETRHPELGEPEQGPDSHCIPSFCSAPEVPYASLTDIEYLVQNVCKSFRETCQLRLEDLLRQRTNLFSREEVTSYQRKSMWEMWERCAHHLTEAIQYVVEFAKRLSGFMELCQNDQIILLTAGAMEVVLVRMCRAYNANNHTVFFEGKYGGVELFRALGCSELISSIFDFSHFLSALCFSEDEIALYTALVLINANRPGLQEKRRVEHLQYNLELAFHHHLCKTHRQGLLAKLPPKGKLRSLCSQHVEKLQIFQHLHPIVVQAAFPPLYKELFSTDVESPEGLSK
#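 A Gal4/UAS one-hybrid system in insect cells: metallothionein-promoter Gal4–ROR gamma fusion plus Photinus luciferase reporter. Copper sulfate 700 uM final, 20 hr ambient incubation, luminescent detection after 10 min with reagent.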
# DT40 TDP1 no CPT: qHTS for Inhibitors of human tyrosyl-DNA phosphodiesterase 1 (TDP1): qHTS in cells in absence of CPT. DT40 Tdp1-/- hTDP1 cells, no CPT, ATP luminescence, 48 h. Potency, µM (top dose mostly 46.2 µM), without a hit: at the top dose activity change, negative = growth inhibition, actives largely listed as inhibitors. 15% of 420,000 active. AID 686978, 2013; also: potency is read from the fitted curve at half-maximal effect; nearly all actives have a fitted effect of over 55% in size
#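 Seeded 400 DT40-hTDP1 cells/well (vehicle DMSO, no 20 nM CPT); pinned compounds; ≥48 hr at 37 °C; CellTiter-Glo luminescence as viability measure.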
# Starred values were filed as active, the others as inactive; ? = inconclusive; . = not tested or not shown; ! = not confirmed by another sample; [ ] = another dose, or the depositor's remark. Sampled rows, rich in hits. Any-hit rate of the full collection: about 21%. Unless noted, calls follow the shape of the dose curve; as a rule, active = well fitted curve in the direction sought with a large enough effect; inconclusive = small, poorly fitted or top-dose-only effect, or another doubt; inactive = no such curve, though single readings can be large; an effect the other way counts as inactive or inconclusive. % is scaled to controls: 0 for no effect and ±100 for the full control effect.
SMILES,TDP1 cell CPT,VP16 counter,ELG1 repair inh,IL-1B inflam inh,RORg inh,DT40 TDP1 no CPT
Cc1cccc(CSc2nc(N)c(C#N)c(-c3cccs3)c2C#N)c1,?,?,?,-54*,?,?
Cn1c2ccccc2c(=O)c2ccc(-c3ccc4c(c3)OCO4)cc21,?,-6%,?,-8,-10%,13µM*
Cc1ccccc1[C@H](NC1c2ccccc2C=Cc2ccccc21)P(=O)(c1ccccc1)c1ccccc1,?,.,.,-74*,.,?
CS(=O)(=O)Cc1ccc(C(=O)Nc2cccc(-c3nc4ccccc4[nH]3)c2)cc1,?,-16%,?,-3,27%,13µM*
O=C1CC(N2CCC(O)(c3ccc(Br)cc3)CC2)C(=O)N1c1ccc(Cl)cc1 (stereo not drawn),?,?,-10%,0,?,26µM*
O=[N+]([O-])c1ccc(CN2CCN(c3ccc([N+](=O)[O-])cc3)CC2)cc1,?,-24%,-15%,-54*,0%,18µM*
Cc1ncsc1CCSc1n[nH]c(=O)n1-c1ccccc1,?,-23%,7%,0,18%,1%
CCSc1nsc(NC(=O)Nc2ccccc2F)n1,18µM*,-9%,?,-93*,?,16µM*
CC(OC(=O)CCc1nc2ccccc2c(=O)[nH]1)C(=O)Nc1ccc2c(c1)OCO2 (stereo not drawn),-25%,7%,1%,5,1%,1%
CCc1cc2c(cc3c(=O)n(CC(=O)N4CCN(c5ccccn5)CC4)nc(CC)n32)s1,?,-14%,-30%,3,-14%,?
Cc1ccc(-n2nc(C)c3c(C(=O)NCc4ccc(F)cc4)cc(C)nc32)cc1,-4%,.,.,.,.,?
COc1ccc(C2(CNC(=O)C(=O)Nc3ccccc3C)CCCC2)cc1OC,23µM*,.,.,.,.,18µM*
Cc1cc(-c2nn3c(-c4ccccc4)nnc3s2)c2ccccc2n1,?,1%[0.365 µM],14%,19,9%,18µM*
O=C1CCCC2=C1C(c1ccncc1)c1c(nc(SCc3ccccc3Cl)[nH]c1=O)N2 (stereo not drawn),-16%,-11%,8%,-21,-13%,-23%
Cc1nn(-c2ccccc2)c2c1N(CCCC(=O)NCc1ccc(Cl)cc1)C(=O)CS2,26µM*,.,.,.,.,23µM*
CCC(C)(C)n1nnnc1C(c1ccc(C)cc1)N1CCN(Cc2ccc3c(c2)OCO3)CC1 (stereo not drawn),1%,-2%,-15%,-53*,-10%,?
CNC(=S)N1N=C(c2ccc(OC)cc2)CC1c1ccc(N(C)C)cc1 (stereo not drawn),?,?,-30%,-26,13µM*,?
NC1=NN=C(N2N=C(c3ccccc3)CC2(O)C(F)(F)F)n2ncnc2C1 (stereo not drawn),?,?,-3%,-3,13µM*,4%
COc1cccc(NC(=O)Nc2cccs2)c1,?,5µM*,?,5,6.3µM*,?
COc1cccc(C(=O)NCCSCc2ccccc2Cl)c1,1%,30%,?,0,26%,?
Cn1ccnc1C1CCCCN1Cc1nc(-c2ccc3c(c2)OCO3)no1 (stereo not drawn),0%,-10%,6%,2,?,-8%
Cc1ccc(S(=O)(=O)CCSc2n[nH]c(=O)n2-c2ccc3c(c2)OCCO3)cc1,?,4%,-6%,?,30%,21µM*
CC(C)=NOCc1cccc(-c2cc(-c3ccccc3)no2)c1,.,2%[10 µM],.,.,13%[10 µM],.
C=CCn1c(=O)/c(=C\c2ccsc2)s/c1=C(/C#N)C(=O)NCCN1CCOCC1,?,1%,15%,?,?,?
COc1ccc(-c2nnc(SCC(=O)Nc3nncs3)o2)cc1,7%,8.9µM*,?,5,7.1µM*,-4%
SMILES,TDP1 cell CPT,VP16 counter,ELG1 repair inh,IL-1B inflam inh,RORg inh,DT40 TDP1 no CPT
CCO/C(C)=N/Oc1cc(OC)cc(OC)c1,-16%,.,.,45,.,-9%
COc1ccc(OC)c(CN2C(=O)CN(S(C)(=O)=O)CC2(C)C(=O)NCc2ccccc2)c1 (stereo not drawn),13%,.,.,32,.,2%
Cc1ccc(NC(=O)C(CC(C)C)NS(=O)(=O)c2ccc3c(c2)oc(=O)n3C)c(C)c1 (stereo not drawn),17%,.,.,.,.,-11%
CCC(=O)N1CCN(c2ccccc2NC(=O)COc2ccc(C(C)C)cc2)CC1,?,-11%,-22%,0,-7%,16µM*
CCCC/C=C/C(NC(=O)c1cccs1)c1ccccc1 (stereo not drawn),.,?,.,.,2%,.
COCCNC(=O)/C(C#N)=C/c1cc(C)n(C2CCCCC2)c1C,?,?,?,-15,-1%,16µM*
CCOC(=O)C(CCCOc1ccc(C(C)CC)cc1)C(=O)OCC (stereo not drawn),-3%,?,-17%,23,2.8µM*,-2%
COc1nc(Nc2ccc([N+](=O)[O-])cc2)nc(NC2CCCCC2)n1,?,-19%,?,-78*,39%,?
COc1ccccc1N1CCN(C(=O)c2c(-c3ccccc3)noc2C)CC1,10µM*,-6%,?,40,-21%,7.3µM*
COCC(=O)N1CCC2(CC1)CN(c1ccncc1)C2,5%,8%,.,.,-14%,4%
CC(NC(=O)c1sc2cc([N+](=O)[O-])ccc2c1Cl)C(C)(C)C (stereo not drawn),5.2µM*,13µM*,-3%,?,?,4.1µM*
NC(=O)C1=C[C@H](c2ccc(Br)cc2)C[C@H](OCc2ccc(CO)cc2)O1,13µM*,-19%,?,-13,25%,21µM*
Cc1ccc(C(=O)NCCn2ccc3ccccc32)cc1[N+](=O)[O-],13µM*,4%,0%,?,17%,8.2µM*
